Bioassay records from PubChem.
Rab9 prom act = qHTS Assay for Rab9 Promoter Activators | Huh7 Rab9 promoter-luciferase reporter, luminescence, 24 h | Potency, µM (highest dose often 9.22 µM), for the others: at the top dose activation, negative = inhibition, usual class: activators | actives 2.8% (n = 320,000); note: % of control where 0% means no effect; nearly all actives have a fitted effect of over 60% in size
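Cells were plated at 1500 per well in reduced-serum medium with 10% FBS and left 2 h. Compound in DMSO was then added for 24 h at 37 °C. Reporter signal was read by luminescence after 10 min with luciferase detection reagent.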
KinaseGlo FLuc = Counterscreen for Luciferase (Kinase-Glo TM) Inhibition | Luciferin 4-monooxygenase (Photuris pensylvanica), Q27757 | Kinase-Glo luciferase, ATP luminescence, 8 min | Potency, µM (highest dose often 38.3 µM), for inactives: at the highest dose activity change, negative = inhibition, actives largely listed as inhibitors | actives 0.28% (n = 200,000) | AID 1379, 2008; note: % is set by controls: 0 for no effect and ±100 for the full control effect; nearly all actives have a fitted effect of over 60% in size
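Recombinant Kinase-Glo luciferase, 10 uM ATP (linear range), luciferin; imidazole pH 7.2 / KCl / MgCl2 / Tween / BSA buffer; 8 min RT; luminescence.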
ELG1 genotoxic = qHTS screen for small molecules that induce genotoxicity in human embryonic kidney (HEK293T) cells expressing luciferase-tagged ELG1; AID 504466, 2011; Potency, µM (top dose mostly 46 µM), inactives show top-dose activity change, positive = activation, usual class: activators; HEK293T ELG1-luciferase reporter, luminescence, 16 h; actives 1.3% (n = 330,000); note: % of control where 0% means no effect; nearly all actives have a fitted effect of over 60% in size
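ELG1-luciferase HEK293T cells, 2,000/well; compound pinned in; 16 hr, 37 °C, 5% CO2; ONE-Glo, 30 min RT; luminescence on CCD imager.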
NPC1 promoter act = qHTS Assay for NPC1 Promoter Activators; Huh7 NPC1 promoter luciferase reporter, 24 h; Potency, µM (top dose mostly 9.22 µM), inactives show at the top dose activation, most hits filed as activators; actives 2.4% (n = 320,000); note: % of control where 0% means no effect; nearly all actives have a fitted effect of over 60% in size
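Cells: Huh7 expressing luciferase under the NPC1 promoter, 1500/well. Seeded 2 h, compound added, incubated 24 h at 37 °C. Luciferase reagent, 10 min ambient, then luminescence.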
FLuc counter = qHTS profiling assay for firefly luciferase inhibitor/activator using purifed enzyme and Km concentrations of substrates (counterscreen for miR-21 project) | Luciferin 4-monooxygenase (Photinus pyralis), P08659 | purified FLuc, Km substrates, luminescence inhibition | Potency, µM (series often up to 57.5 µM), for inactives: top-dose activity change, negative = inhibition, most hits filed as inhibitors | actives 6.9% (n = 360,000) | AID 588342, 2011;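 note: plate controls were vehicle for no effect and reference inhibitor for full effect; nearly all actives have a fitted effect of over 55% in size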
Target sequence (P08659 whole entry, looked up): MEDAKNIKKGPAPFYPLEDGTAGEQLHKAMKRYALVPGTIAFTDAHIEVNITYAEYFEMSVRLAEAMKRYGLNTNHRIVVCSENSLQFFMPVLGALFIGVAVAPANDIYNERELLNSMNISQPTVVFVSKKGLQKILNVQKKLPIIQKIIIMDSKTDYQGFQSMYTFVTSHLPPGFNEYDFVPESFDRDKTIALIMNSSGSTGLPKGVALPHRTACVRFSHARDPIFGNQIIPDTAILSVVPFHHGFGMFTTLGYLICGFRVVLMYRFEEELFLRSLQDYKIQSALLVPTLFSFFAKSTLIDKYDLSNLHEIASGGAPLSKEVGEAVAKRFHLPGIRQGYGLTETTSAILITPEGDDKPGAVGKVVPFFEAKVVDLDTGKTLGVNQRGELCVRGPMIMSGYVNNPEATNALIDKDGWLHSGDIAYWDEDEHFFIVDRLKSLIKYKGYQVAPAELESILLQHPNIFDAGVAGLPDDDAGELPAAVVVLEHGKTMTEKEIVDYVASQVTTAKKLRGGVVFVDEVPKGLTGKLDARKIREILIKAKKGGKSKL
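Biochemical qHTS of compounds, final roughly 60 µM downward over six points, against 10 nM purified firefly luciferase using Km concentrations of substrates (10 uM D-luciferin, 10 uM ATP) in Tris acetate pH 7.5 buffer; luminescence output.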
SMN2 splice up = qHTS Assay for Enhancers of SMN2 Splice Variant Expression. HEK293 SMN2-luciferase splicing reporter, luminescence, 30-36 h. Potency, µM (doses to about 46.1 µM), without a hit: at the top dose activity change, positive = activation, usual class: activators. actives 2.8% (n = 210,000); note: % of control where 0% means no effect; nearly all actives have a fitted effect of over 55% in size
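qHTS luciferase splicing reporter: luminescence rises when SMN2 exon 7 is included in transfected HEK293 cells. Compound exposure lasted 30-36 h at 37C, with 4.5 mM final sodium butyrate as control, followed by a ONE-Glo read.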
The depositor's hits bear a star; u = inconclusive; x = no result shown; [ ] = dose if it differs, or a comment. Compounds with a hit are over-represented: about 7.3% of the library has one in this group of screens. Calls come from the whole dose curve; as a rule, active = well fitted curve in the direction sought with a large enough effect; inconclusive = small, poorly fitted or top-dose-only effect, or another doubt; inactive = no such curve, though single readings can be large; an effect the other way counts as inactive or inconclusive. Potency is the fitted concentration of half-maximal effect.

SMILES | Rab9 prom act | KinaseGlo FLuc | ELG1 genotoxic | NPC1 promoter act | FLuc counter | SMN2 splice up
COc1ccc(NC(=S)Nc2ccc(OC(F)F)cc2)cn1 | 1% | -2% | 0% | 1% | -7% | 3%
C=CCNC(=O)C1CC(=O)N(c2ccc(OCC(=O)N3CCCC3)cc2)C1 (configuration not stated) | -5% | x | 2% | -6% | 1% | x
Nc1cccc(-c2cn3cccnc3n2)c1 | 25% | -2% | 2% | 5% | -19% | 7%
Cc1ccccc1C(=O)Nc1nnc2n1CCS2 | x | x | x | x | -4% | x
O=Nc1ccc(O)c2ncccc12 | -37% | x | u | -32% | -8% | x
COC(=O)C1=C(C(=O)OC)[C@@H]2N(C)c3ccccc3[C@@]23C[C@@H](CO)N(C(=O)c2cc(C)oc2C)C3=N1 | x | -6%[7.66 µM] | x | x | x | u
CN(C)c1ncc2nc(CCc3ccccc3)c(=O)n(-c3ccccc3)c2n1 | x | 1% | x | x | x | -9%
NC(=O)C1CCCN(C(=O)c2ccc(-c3cccc(Cl)c3Cl)o2)C1 (configuration not stated) | u | x | u | u | 9.5µM* | x
Cc1nn(-c2ccccc2)c2c1N(CC(=O)N1CCN(c3ccc(F)cc3)CC1)C(=O)CS2 | x | x | x | x | -2% | x
Cn1ccnc1C[C@@](C)(O)c1ccccc1 | x | -1%[7.66 µM] | x | x | x | -12%[9.22 µM]
O=C(Nc1ccc(NC(=O)c2ccco2)nc1)c1cccc(F)c1 | 3.2µM* | x | u | 0.89µM* | 5.4µM* | x
Cc1ccc(/C=C/C(=O)NCc2cccs2)c(C)c1 | 2.8µM* | 5% | u | u | 6.7µM* | x
CCOc1ccccc1/C=C/c1nc2ccccc2[nH]c1=O | 4µM* | x | 5% | 3.2µM* | -10% | x
O=C(N/N=C/c1ccc(O)cc1O)c1cc(-c2ccccc2)n[nH]1 | x | 1% | x | x | x | x
O=C(CSc1nnc(C2CCCCC2)o1)Nc1ccccc1Cl | 3.5µM* | x | u | u | u | x
COc1ccc(CCNC(=O)c2ccc3c(c2)c(C)c(C)n3Cc2ccc(F)cc2)c(OC)c1OC | x | x | x | x | -15% | x
COc1ccc(-c2nc3ccccn3c2/N=C/c2ccc(OC)c(OC)c2)cc1O | 6% | -4% | 8% | -5% | 13µM* | 6%
Cc1ccc(NC(=O)c2cc3ccccn3n2)cc1F | x | x | x | x | 2.4µM* | x
COCCn1c(=O)[nH]c2cc(C(=O)OC)ccc2c1=O | -5% | 1% | 1% | 0% | 2% | -7%
O=C(Nc1cnc2ccccn2c1=O)c1ccc(F)cc1 | 3.2µM* | -9% | 19% | 2.5µM* | 17µM* | 11µM*
CC1CCCCN1C(=O)c1cc(-c2ccc(Cl)c(Cl)c2)on1 (configuration not stated) | 2.5µM* | -2% | u | 4µM* | 12µM* | u
CCCCn1c(/C=C/c2ccco2)nc2ccccc21 | 12% | -19% | 13% | 11% | 13µM* | 16µM*
Oc1ccc(/C=N/N=C/c2ccc(O)c(O)c2)cc1O | -2% | x | 11% | -6% | 15µM* | x
COc1ccc(OC)c(NC(=O)Cn2cnc3onc(-c4ccc(Cl)cc4)c3c2=O)c1 | x | x | x | x | -9% | 11%
CC(=O)NS(=O)(=O)c1ccc(N=NN2CCCCC2)cc1 | 1% | -2% | 2% | -2% | 2% | 2%
SMILES | Rab9 prom act | KinaseGlo FLuc | ELG1 genotoxic | NPC1 promoter act | FLuc counter | SMN2 splice up
c1ccc(-c2nc(-c3ccccn3)nc(-c3ccccn3)n2)nc1 | 1% | x | -6% | -4% | -1% | x
CSc1nc(Nc2ccc(C)cc2)c(C#N)c(-c2ccccc2)n1 | x | x | x | x | -8% | x
O=C(NCCc1ccccc1)c1n[nH]c2ccccc12 | 3.5µM* | -3% | u | 2.5µM* | 11µM* | 11µM*
COc1ccc(Cn2ccc3nc(C)c(C(=O)NCc4ccc(SC)cc4)cc3c2=O)cc1 | x | x | x | x | 3% | x
O=C(c1ccco1)N1CCN(c2ncccn2)CC1 | 11% | -4% | 7% | -2% | -1% | 11%
CC(C)c1nn2c(=O)cc(COC(=O)c3ccccc3NC(=O)c3cccs3)nc2s1 | x | x | x | x | -1% | x
CC1CCN(C(=O)c2ccc3ccccc3c2)CC1 | 2.5µM* | x | u | 3.5µM* | 12µM* | x
COc1ccc(/C=C/c2ccncc2)cc1OC | 4% | -10% | 23µM* | 0% | u | 10µM*
Cc1ccccc1C(=O)NNC(=O)C12CC3CC(CC(C3)C1)C2 | -5% | -2% | -1% | -4% | 2% | 7%
O=C(CSc1nc2ccccc2[nH]1)Nc1ccccc1F | -4% | -2% | 5% | -1% | 3% | -7%
CC(C)(C)N=C1NN=C(c2cc3ccccc3o2)CS1 | 0.4µM* | x | u | 0.63µM* | 1.9µM* | x
Cc1oc(-c2ccc(Cl)cc2)nc1CSc1nnc(C)n2c1cc1sccc12 | x | x | x | x | 4% | x
COc1ccc(C(c2sc3ncnn3c2O)N2CCN(c3ccccc3F)CC2)cc1OC (configuration not stated) | 1% | -2% | u | 0% | 7.6µM* | -26%
Cc1oc(-c2ccc(Cl)cc2)nc1Cn1c(=O)cc(C)c2c(C)nn(-c3ccccc3)c21 | x | x | x | x | -1% | x
COC(=O)CC1Oc2ccccc2-n2cc(-c3ccc(Cl)cc3)nc21 (configuration not stated) | x | x | x | x | 4% | u
COc1ccc(OCC(=O)NCc2ccc3c(c2)CCN3C(=O)c2cccc(C)c2)cc1 | x | x | x | x | -16% | x
O=C(c1cn(-c2ccccc2)nc1-c1ccccc1)N1CCOCC1 | 2% | 10% | -3% | -1% | u | -21%
COc1cc(C)ccc1OCc1cc(C(=O)NC(C)Cn2cncn2)no1 (configuration not stated) | 1.6µM* | x | u | 2.2µM* | u | x
c1cncc(-c2csc(NCc3ccco3)n2)c1 | 25% | -9% | 15% | 22% | u | 21%
Cc1cc(C=C2C(=O)c3ccccc3C2=O)c(C)n1-c1ccc(Cl)cc1 | 3% | -14% | 4.6µM* | 8% | 0.67µM* | -60%
CCOc1ccccc1N(C)C(=O)Cn1cnc2sc(C)c(S(=O)(=O)N3CCC(C)CC3)c2c1=O | x | x | x | x | -2% | 6%
N/C(=N\OC(=O)c1ccc(Cl)c(Cl)c1)c1ccccn1 | 4.5µM* | -12% | u | 3.2µM* | 0.76µM* | 14µM*
COC(=O)c1sc(-c2ccc(C(C)(C)C)cc2)cc1NC(=O)CCC(=O)O | 27% | x | u | 24% | 1.5µM* | x
COc1ccc(CNC(=O)Cn2ncn3nc(-c4cccs4)cc3c2=O)cc1 | x | x | x | x | 0% | x
Cc1cccc(NC(=O)c2ccc3c(c2)OCCO3)c1 | 0.63µM* | x | u | 0.89µM* | 0.76µM* | x
N#Cc1cc2c(nc1SCC(N)=O)CCCCC2 | 3.2µM* | -1% | u | 4µM* | -14% | 25µM*
